Assay results published in PubChem BioAssay (NCATS).
Records with an inconclusive call do not appear. The source made the active and inactive calls. Unless noted, calls come from the whole dose curve.

Columns and labels:
[1] = biological target: Glucocorticoid receptor (Homo sapiens) (UniProt P04150); assay: qHTS assay for small molecule agonists of glucocorticoid receptor signaling (AID 588532; active = well fitted curve in the direction sought with a large enough effect in the signal ratio, with a control signal flat; the % refers to the signal ratio;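 note: 100% = dexamethasone at 0.1 µM and 0% = DMSO only wells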); details: HeLa MMTV-bla, beta-lactamase ratio, agonist, 18 h; activation: stronger effect = higher value, percent of dexamethasone control, DMSO zero
Summary of the method: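 Cells were plated and rested 3-5 h at 37 C, compounds were added in titration and incubated 18 h, then CCF4 substrate was loaded for 2 h at RT before reading blue/green fluorescence. EC50 came from Hill-equation fitting.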

[2] = biological target: Glucocorticoid receptor (Homo sapiens) (UniProt P04150); assay: qHTS assay for small molecule antagonists of glucocorticoid receptor signaling (AID 588533; active = well fitted inhibition curve with a large enough effect in the signal ratio, with a control signal flat, not every such curve was filed as active; the % refers to the signal ratio; note: % is set by controls: 0 for no effect and ±100 for the full control effect)
Summary of the method: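 Antagonist-mode qHTS: compound titrations added to GRE-bla HeLa cells, then dexamethasone 2 nM final; 18 h, 37 C. CCF4 FRET fluorescence normalized to dexamethasone and DMSO; IC50 from Hill fit.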

[3] = qHTS assay for small molecule antagonists of peroxisome proliferator-activated receptor delta signaling (AID 588535; active = well fitted inhibition curve with a large enough effect in the signal ratio, with a control signal flat, not every such curve was filed as active; the % refers to the signal ratio;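 for max response: cells co-treated with a PPAR-delta agonist as stimulator during compound exposure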); details: HEK293T PPARd-UAS-bla, beta-lactamase FRET ratio, 18 h; 460 nm channel
Summary of the method: (§1)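 Fluorescence from CCF4-loaded GeneBLAzer PPAR-delta-UAS-bla HEK293T cells (2 hrs RT loading) quantified reporter inhibition after an 18 hr, 37 C compound exposure across a titration.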

[4] = biological target: Peroxisome proliferator-activated receptor delta (Homo sapiens) (UniProt Q03181); assay: as above
Summary of the method: as §1

[5] = biological target: Peroxisome proliferator-activated receptor gamma (Homo sapiens) (UniProt P37231); assay: qHTS assay for small molecule agonists of peroxisome proliferator-activated receptor gamma signaling (AID 588536; active = well fitted curve in the direction sought with a large enough effect in the signal ratio, with a control signal flat, not every such curve was filed as active; the % refers to the signal ratio;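 note: 0% = DMSO basal wells and 100% = rosiglitazone at 2 µM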)
Summary of the method: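 Compound treatment: 16 h, 37 C, HEK293 GeneBLAzer cells. Detection: CCF4, 2 h RT. Values: Hill-fit EC50, efficacy as % of 2 uM rosiglitazone.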

[6] = biological target: Peroxisome proliferator-activated receptor gamma (Homo sapiens) (UniProt P37231); assay: qHTS assay for small molecule antagonists of peroxisome proliferator-activated receptor gamma signaling (AID 588537; active = well fitted inhibition curve with a large enough effect in the signal ratio, with a control signal flat, not every such curve was filed as active; the % refers to the signal ratio; note: potency is the fitted concentration of half-maximal effect)
Summary of the method: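 Fluorescence at 460 and 530 nm (405 nm excitation) reported beta-lactamase cleavage of CCF4 after 2 h room-temperature loading. HEK293 reporter cells in 1% charcoal/dextran-treated FBS had received compound and rosiglitazone for 16 h.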

[7] = biological target: Vitamin D3 receptor (Homo sapiens) (UniProt P11473); assay: qHTS assay for small molecule antagonists of vitamin D receptor signaling (AID 588541);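 note: receptor activated by calcitriol during compound treatment; series mostly up to about 77 µM; % is set by controls: 0 for no effect and ±100 for the full control effect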
Summary of the method: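 VDR-UAS-bla HEK293T cells in 2% charcoal-stripped FBS were stimulated with 1-alpha,25-dihydroxyvitamin D3 (3 nM final) plus compound for 16 h at 37 C. The beta-lactamase CCF4 readout was normalized to 50 nM agonist and DMSO, and Hill fits gave IC50.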

[8] = biological target: Vitamin D3 receptor (Homo sapiens) (UniProt P11473); assay: qHTS assay for small molecule agonists of vitamin D receptor signaling (AID 588543);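 note: 0% = DMSO basal and 100% = reference agonist control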
Summary of the method: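 Reporter cells (HEK293T, VDR-UAS-bla) were seeded in medium with 2% charcoal-stripped serum and incubated 5 h, then compounds in concentration series were added for 16 h at 37 °C. Stimulation was scaled between DMSO basal and 50 nM 1α,25-dihydroxyvitamin D3.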

[9] = qHTS assay for small molecule agonists of retinoid X receptor alpha signaling (AID 588544); details: HEK293T RXRa-UAS-bla, beta-lactamase reporter, 18 h; 530 nm emission; note: potency is the fitted concentration of half-maximal effect;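 for activation: 0% = DMSO basal wells and 100% = reference agonist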
[10] = biological target: Retinoic acid receptor RXR-alpha (Homo sapiens) (UniProt P19793); assay: as above
[11] = biological target: Thyroid hormone receptor beta (Homo sapiens) (UniProt P10828); assay: qHTS assay for small molecule agonists of thyroid hormone receptor beta signaling (AID 588545)
Summary of the method: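 HEK 293 TR-UAS-bla; agonist mode; 18 hrs, 37 C; CCF4, ex 405/em 460 and 530 nm; norm. T3 10 nM = 100%, DMSO = 0%; Hill fit → EC50, efficacy.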

[12] = biological target: Thyroid hormone receptor beta (Homo sapiens) (UniProt P10828); assay: qHTS assay for small molecule antagonists of thyroid hormone receptor beta signaling (AID 588547; active = well fitted inhibition curve with a large enough effect in the signal ratio, with a control signal flat, not every such curve was filed as active; the % refers to the signal ratio;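 note: cells stimulated with 0.4 nM T3 agonist during compound exposure; series mostly up to about 77 µM; % is set by controls: 0 for no effect and ±100 for the full control effect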); details: TR-UAS-bla HEK293, beta-lactamase ratio, antagonist mode, 18 h
Summary of the method: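 TR-UAS-bla GripTite HEK293 cells in 2% charcoal/dextran FBS medium; compounds 0.59 nM to 92 uM with T3 at 0.4nM final, 18 h at 37 C. Beta-lactamase read by CCF4 fluorescence (460/530 nm); Hill fits gave IC50 and efficacy.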

[13] = qHTS assay for small molecule activators of the p53 signaling pathway (AID 651743; active = well fitted activation curve with a large enough effect in the signal ratio, not every such curve was filed as active; the % refers to the signal ratio; note: series mostly up to about 92 µM; % of control where 0% means no effect); details: HCT-116 p53RE-bla, beta-lactamase FRET ratio, 16 h; activation: stronger effect = higher value
Summary of the method: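 Following 16 hours of compound exposure at 37 C, HCT-116 cells bearing the p53RE-bla reporter were loaded with LiveBLAzer B/G FRET substrate for 2 hours at room temperature and fluorescence intensity was recorded.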

[14] = qHTS assay for small molecule activators of the nuclear factor-kappa B (NF-kB) signaling pathway (AID 651749; active = well fitted activation curve with a large enough effect in the signal ratio; the % refers to the signal ratio; note: series mostly up to about 77 µM; % of control where 0% means no effect); details: NF-kB-bla ME-180 cells, beta-lactamase FRET ratio, 16 h; activation: stronger effect = higher value
Summary of the method: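 In this qHTS format, compounds acting as activators increase NF-kB-driven beta-lactamase in ME-180 cells, measured as disrupted FRET after 16 hr exposure at 37C and 5% CO2.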

[15] = qHTS assay for environmental chemicals that activate the Aryl hydrocarbon Receptor (AhR) signaling pathway (AID 651777; active = well fitted curve in the direction sought with a large enough effect; an effect the other way counts as inactive or inconclusive; note: % of control where 0% means no effect; nearly all actives have a fitted effect of over 15% in size); details: 1A2-DRE human hepatoma cells, luciferase, 24 h; activation: stronger effect = higher value
Summary of the method: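 Human hepatoma 1A2-DRE cells, stably carrying a dioxin response element and CYP1A2 promoter driving luciferase, were exposed to compounds for 24 hr at 37 C and 5% CO2. Luciferase signal was then read after 30 min One-Glo at room temperature.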

[16] = biological target: Peroxisome proliferator-activated receptor alpha (Homo sapiens) (UniProt Q07869); assay: qHTS assay for small molecule agonists of the peroxisome proliferator-activated receptor alpha (PPARalpha) signaling pathway (AID 651778; active = well fitted curve in the direction sought with a large enough effect; an effect the other way counts as inactive or inconclusive; note: % of control where 0% means no effect); details: PathHunter PPARalpha complementation, chemiluminescence, 6 h; max response: stronger effect = higher value
Summary of the method: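 Enzyme-fragment complementation assay in which ligand-bound PPARalpha translocates and forms an active enzyme that generates chemiluminescence. Cells were plated overnight, exposed to compound for 6 hr at 37 C, and then given detection reagent for 60 min at room temperature.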

[17] = qHTS assay for small molecule agonists of the antioxidant response element (ARE) signaling pathway measured by Nrf2-dependant transcriptional activity - cell viability counter screen (AID 720653; active = well fitted curve in the direction sought with a large enough effect in the repeat runs; an effect the other way counts as inactive or inconclusive; note: % is set by controls: 0 for no effect and ±100 for the full control effect); details: ARE-bla HepG2 viability, CellTiter-Glo ATP luminescence, 16 h; max response: stronger effect = lower value
Summary of the method: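 ARE-bla HepG2 cells treated with compounds for 16 h at 37C; this counter screen measures viability as intracellular ATP by CellTiter-Glo luminescence after 30 min at room temperature.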

[18] = qHTS assay for cell viability of HEK293 cells (AID 743288; active = well fitted curve in the direction sought with a large enough effect; an effect the other way counts as inactive or inconclusive; note: % is set by controls: 0 for no effect and ±100 for the full control effect; nearly all actives have a fitted effect of over 50% in size); details: ATP luminescence (CellTiter-Glo), 18 h; max response: stronger effect = lower value
Summary of the method: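 Viable-cell counts were inferred from luciferase-based ATP content in HEK293 cells seeded at 2,000/well, pre-incubated ≥5 h, then dosed with DMSO-solubilised compounds for 18 h at 37 C.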

[19] = qHTS assay for cell viability of the p53RE-bla HCT-116 cell line (AID 743292; active = well fitted curve in the direction sought with a large enough effect; an effect the other way counts as inactive or inconclusive; note: % is set by controls: 0 for no effect and ±100 for the full control effect; nearly all actives have a fitted effect of over 55% in size)
Summary of the method: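 CellSensor p53RE-bla HCT-116 cells, 4,000/well, preincubated 5 h at 37 C, then exposed to compounds in DMSO for 16 h at 37 C. Viability read as CellTiter-Glo luminescence (intracellular ATP) after 30 min at room temperature.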

[20] = biological target: Nuclear receptor subfamily 1 group I member 2 (Rattus norvegicus) (UniProt Q9R1A7); assay: qHTS assay for small molecule activators of the rat pregnane X receptor (rPXR) signaling pathway (AID 651751; call rule not given here; note: 0% is about no effect); details: rPXR reporter cells, luciferase (One-Glo), 24 h
[21] = biological target: Peroxisome proliferator-activated receptor delta (Homo sapiens) (UniProt Q03181); assay: qHTS assay for small molecule agonists of peroxisome proliferator-activated receptor delta signaling (AID 588534);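 note: 0% = DMSO basal wells and 100% = positive control agonist at 10 µM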
Summary of the method: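 Agonist-mode qHTS; reporter cells, 5 hrs 37 C pre-incubation; compound titration, 18 hrs 37 C; CCF4 dye, 2 hrs RT; fluorescence read. EC50/efficacy via Hill fit.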

[22] = qHTS assay for small molecule agonists of the antioxidant response element (ARE) signaling pathway measured by Nrf2-dependant transcriptional activity (AID 720636; active = well fitted curve in the direction sought with a large enough effect in the repeat runs; an effect the other way counts as inactive or inconclusive; note: % of control where 0% means no effect)
Summary of the method: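 ARE-luc HepG2 cells carrying an Nrf2-responsive luciferase reporter were plated in medium with 1% dialyzed FBS, left 6 hr at 37 C to attach, then exposed to compound for 16 hr. Luciferase luminescence was read after ONE-Glo addition.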

[23] = qHTS assay for small molecule antagonists of retinoid X receptor alpha signaling (AID 588546; active = well fitted inhibition curve with a large enough effect in the signal ratio, with a control signal flat, not every such curve was filed as active; the % refers to the signal ratio); details: HEK293T RXRa-UAS-bla, beta-lactamase ratio, antagonist mode; measured here: W530 green channel, cytotoxicity proxy
Summary of the method: (§2)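 Beta-lactamase reporter inhibition, read as CCF4 fluorescence ratio (ex 405, em 460/530 nm) after 2 h at RT. HEK293T UAS-bla cells, 2500/well, were stimulated with 9-cis-RA at 500 or 100 nM final alongside test compound for 18 h at 37 C.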

[24] = biological target: Retinoic acid receptor RXR-alpha (Homo sapiens) (UniProt P19793); assay: as above; details: HEK293T RXRa-UAS-bla, beta-lactamase ratio, antagonist mode
Summary of the method: as §2

[25] = qHTS assay for small molecule activators of the human pregnane X receptor (PXR) signaling pathway (AID 720659; call rule not given here; note: 0% is about no effect)

Sequence of Retinoic acid receptor RXR-alpha (Homo sapiens) (P19793 whole entry, looked up): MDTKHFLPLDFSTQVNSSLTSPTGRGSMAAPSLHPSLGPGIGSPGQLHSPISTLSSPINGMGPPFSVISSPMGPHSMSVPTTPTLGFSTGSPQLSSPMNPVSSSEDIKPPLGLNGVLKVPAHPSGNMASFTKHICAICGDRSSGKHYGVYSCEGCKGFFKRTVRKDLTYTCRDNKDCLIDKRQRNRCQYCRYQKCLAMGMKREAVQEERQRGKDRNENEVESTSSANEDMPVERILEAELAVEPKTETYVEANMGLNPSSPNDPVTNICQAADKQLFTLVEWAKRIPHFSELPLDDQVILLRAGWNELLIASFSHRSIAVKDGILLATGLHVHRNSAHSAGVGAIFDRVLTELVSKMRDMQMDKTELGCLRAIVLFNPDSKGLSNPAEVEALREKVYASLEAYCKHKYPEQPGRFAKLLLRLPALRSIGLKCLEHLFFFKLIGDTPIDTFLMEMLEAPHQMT
Sequence of Peroxisome proliferator-activated receptor delta (Homo sapiens) (Q03181 whole entry, looked up): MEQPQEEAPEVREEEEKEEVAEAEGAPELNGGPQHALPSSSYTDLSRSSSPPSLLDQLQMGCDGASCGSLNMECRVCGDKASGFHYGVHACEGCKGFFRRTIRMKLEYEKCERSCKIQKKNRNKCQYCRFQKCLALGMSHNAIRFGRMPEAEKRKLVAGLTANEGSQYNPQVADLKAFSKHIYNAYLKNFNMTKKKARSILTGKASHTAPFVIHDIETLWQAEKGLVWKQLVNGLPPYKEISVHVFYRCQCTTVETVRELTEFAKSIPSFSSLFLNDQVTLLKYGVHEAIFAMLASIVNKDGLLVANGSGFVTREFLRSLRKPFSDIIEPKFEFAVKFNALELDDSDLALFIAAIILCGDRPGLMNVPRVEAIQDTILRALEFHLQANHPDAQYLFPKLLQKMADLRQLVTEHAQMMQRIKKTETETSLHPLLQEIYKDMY
Sequence of Thyroid hormone receptor beta (Homo sapiens) (P10828 whole entry, looked up): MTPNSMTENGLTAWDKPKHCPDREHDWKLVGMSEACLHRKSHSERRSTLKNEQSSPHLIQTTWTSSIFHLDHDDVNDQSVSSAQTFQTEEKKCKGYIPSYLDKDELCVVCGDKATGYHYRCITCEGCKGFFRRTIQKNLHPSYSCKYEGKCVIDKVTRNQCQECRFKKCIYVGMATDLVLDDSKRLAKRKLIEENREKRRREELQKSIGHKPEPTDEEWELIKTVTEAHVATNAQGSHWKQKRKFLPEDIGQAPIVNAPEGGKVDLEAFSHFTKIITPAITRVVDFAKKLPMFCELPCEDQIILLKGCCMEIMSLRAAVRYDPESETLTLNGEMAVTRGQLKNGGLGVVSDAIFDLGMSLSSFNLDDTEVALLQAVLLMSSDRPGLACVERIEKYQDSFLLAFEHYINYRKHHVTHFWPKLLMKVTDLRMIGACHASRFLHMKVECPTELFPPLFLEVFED
Sequence of Glucocorticoid receptor (Homo sapiens) (P04150 whole entry, looked up): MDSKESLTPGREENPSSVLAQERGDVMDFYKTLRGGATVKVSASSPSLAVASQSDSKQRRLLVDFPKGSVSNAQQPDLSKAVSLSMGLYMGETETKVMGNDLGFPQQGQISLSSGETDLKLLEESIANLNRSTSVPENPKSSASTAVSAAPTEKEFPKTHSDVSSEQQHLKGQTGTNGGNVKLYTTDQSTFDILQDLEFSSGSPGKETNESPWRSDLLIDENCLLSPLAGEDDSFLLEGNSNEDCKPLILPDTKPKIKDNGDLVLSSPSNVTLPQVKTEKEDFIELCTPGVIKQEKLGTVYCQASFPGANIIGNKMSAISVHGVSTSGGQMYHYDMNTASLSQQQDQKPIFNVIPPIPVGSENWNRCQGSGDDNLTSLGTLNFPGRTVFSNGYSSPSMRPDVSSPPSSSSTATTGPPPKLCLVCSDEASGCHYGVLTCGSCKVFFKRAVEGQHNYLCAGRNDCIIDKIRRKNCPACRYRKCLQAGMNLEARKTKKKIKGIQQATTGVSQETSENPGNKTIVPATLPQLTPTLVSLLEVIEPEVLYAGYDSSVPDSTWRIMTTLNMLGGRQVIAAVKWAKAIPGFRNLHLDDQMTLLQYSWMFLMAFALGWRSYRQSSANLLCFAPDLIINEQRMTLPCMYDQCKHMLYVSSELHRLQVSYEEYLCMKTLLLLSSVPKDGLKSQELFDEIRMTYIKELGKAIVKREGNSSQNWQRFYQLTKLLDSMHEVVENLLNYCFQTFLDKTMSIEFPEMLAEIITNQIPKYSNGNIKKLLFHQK
Sequence of Vitamin D3 receptor (Homo sapiens) (P11473 whole entry, looked up): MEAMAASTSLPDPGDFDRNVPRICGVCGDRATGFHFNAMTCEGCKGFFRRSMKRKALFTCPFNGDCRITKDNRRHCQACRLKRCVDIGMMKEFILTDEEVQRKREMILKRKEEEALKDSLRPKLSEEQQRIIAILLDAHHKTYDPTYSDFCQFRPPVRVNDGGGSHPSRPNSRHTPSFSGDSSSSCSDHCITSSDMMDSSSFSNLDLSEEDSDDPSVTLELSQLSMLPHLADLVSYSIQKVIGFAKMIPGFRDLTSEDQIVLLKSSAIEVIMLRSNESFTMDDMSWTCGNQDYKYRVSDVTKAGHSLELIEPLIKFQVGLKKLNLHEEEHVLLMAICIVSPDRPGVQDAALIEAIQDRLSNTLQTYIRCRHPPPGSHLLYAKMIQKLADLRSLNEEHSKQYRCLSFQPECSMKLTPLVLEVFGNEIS
Sequence of Peroxisome proliferator-activated receptor gamma (Homo sapiens) (P37231 whole entry, looked up): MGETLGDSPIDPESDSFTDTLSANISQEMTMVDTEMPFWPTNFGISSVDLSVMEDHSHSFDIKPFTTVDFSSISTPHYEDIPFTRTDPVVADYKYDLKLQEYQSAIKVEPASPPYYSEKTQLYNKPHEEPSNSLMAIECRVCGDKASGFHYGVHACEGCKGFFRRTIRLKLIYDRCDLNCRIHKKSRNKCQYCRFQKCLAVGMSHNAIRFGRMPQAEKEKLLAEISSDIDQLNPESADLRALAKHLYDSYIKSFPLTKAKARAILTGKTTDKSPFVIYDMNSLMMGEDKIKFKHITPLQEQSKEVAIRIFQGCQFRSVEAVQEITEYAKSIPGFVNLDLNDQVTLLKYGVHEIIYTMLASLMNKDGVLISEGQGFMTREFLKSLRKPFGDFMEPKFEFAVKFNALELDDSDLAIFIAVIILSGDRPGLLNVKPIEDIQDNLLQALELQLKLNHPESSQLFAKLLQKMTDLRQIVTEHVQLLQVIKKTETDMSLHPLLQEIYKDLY
Sequence of Peroxisome proliferator-activated receptor alpha (Homo sapiens) (Q07869 whole entry, looked up, the tested form may be a part): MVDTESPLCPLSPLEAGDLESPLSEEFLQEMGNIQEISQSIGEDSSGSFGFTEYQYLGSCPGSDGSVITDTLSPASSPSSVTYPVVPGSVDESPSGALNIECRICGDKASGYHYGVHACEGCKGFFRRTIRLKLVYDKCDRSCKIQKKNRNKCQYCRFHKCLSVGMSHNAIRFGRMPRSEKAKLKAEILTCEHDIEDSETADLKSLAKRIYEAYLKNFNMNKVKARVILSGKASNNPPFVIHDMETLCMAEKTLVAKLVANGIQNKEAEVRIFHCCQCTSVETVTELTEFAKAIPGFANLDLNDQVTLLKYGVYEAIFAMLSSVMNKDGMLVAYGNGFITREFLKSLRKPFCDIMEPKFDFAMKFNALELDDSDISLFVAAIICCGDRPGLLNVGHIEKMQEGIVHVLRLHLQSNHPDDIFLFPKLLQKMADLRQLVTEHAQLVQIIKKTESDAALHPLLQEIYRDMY
Sequence of Nuclear receptor subfamily 1 group I member 2 (Rattus norvegicus) (Q9R1A7 whole entry, looked up): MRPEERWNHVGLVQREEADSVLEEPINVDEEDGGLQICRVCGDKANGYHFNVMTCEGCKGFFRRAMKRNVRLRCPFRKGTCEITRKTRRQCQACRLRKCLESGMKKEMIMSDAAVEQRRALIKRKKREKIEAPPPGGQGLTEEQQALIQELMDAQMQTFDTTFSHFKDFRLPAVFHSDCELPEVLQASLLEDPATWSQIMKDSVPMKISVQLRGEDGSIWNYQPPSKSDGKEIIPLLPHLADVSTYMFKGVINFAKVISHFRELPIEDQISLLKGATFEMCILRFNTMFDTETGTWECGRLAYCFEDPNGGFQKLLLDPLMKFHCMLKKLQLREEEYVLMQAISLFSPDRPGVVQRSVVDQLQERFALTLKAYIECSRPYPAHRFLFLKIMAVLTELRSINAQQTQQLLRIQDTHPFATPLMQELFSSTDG

C1=Cc2cccc3cccc1c23
activation [1]: -9.46% (inactive) | Potency [2]: inactive | max response [3]: -1.47% | Potency [4]: inactive | Potency [5]: inactive | Potency [6]: inactive | Potency [7]: inactive | outcome [8]: inactive | max response [9]: -12.5% | Potency [10]: inactive | Potency [11]: inactive | activity change % (negative = inhibition) [12]: 1.99% (inactive) | activation [13]: -6.25% (inactive) | activation [14]: 0.838% (inactive) | activation [15]: 0.26% (inactive) | max response [16]: 3.92% (inactive) | max response [17]: -6.24% (inactive) | max response [18]: -13.5% (inactive) | Potency [19]: inactive | max response [20]: 3.17% (inactive)

N#Cc1c[nH]cc1-c1cccc2c1OC(F)(F)O2
activation [1]: -6.3% (inactive) | outcome [21]: inactive | Potency [6]: 31.6 µM (active) | outcome [8]: inactive | max response [9]: -13.3% | Potency [10]: 2.24 µM (active) | Potency [11]: inactive | activation [14]: -3.39% (inactive) | max response [16]: -0.738% (inactive) | Potency [22]: inactive | max response [17]: -6.59% (inactive) | max response [18]: -14.2% (inactive)

ClC1=C(Cl)C2(Cl)C3C4OC4C(Cl)C3C1(Cl)C2(Cl)Cl (stereo not given)
Potency [2]: inactive | outcome [21]: inactive | max response [3]: -5.72% | Potency [4]: inactive | Potency [6]: inactive | Potency [7]: inactive | max response [9]: 2.4% | Potency [10]: inactive | Potency [11]: inactive | max response [23]: -11.3% | max response [24]: -6.75% (inactive) | activity change % (negative = inhibition) [12]: 16.3% (inactive) | activation [13]: -0.997% (inactive) | activation [15]: -0.371% (inactive) | Potency [22]: inactive | max response [17]: 0.273% (inactive) | max response [18]: -17.2% (inactive)

S=C(S)NCCNC(=S)S
activation [1]: -2.17% (inactive) | Potency [7]: inactive | max response [9]: 9.28% | Potency [10]: inactive

CCc1cnc(C2=NC(C)(C(C)C)C(=O)N2)c(C(=O)O)c1 (stereo not given)
activation [1]: -7.69% (inactive) | outcome [21]: inactive | max response [3]: 6.03% | Potency [4]: inactive | Potency [5]: inactive | Potency [6]: inactive | Potency [7]: inactive | outcome [8]: inactive | max response [9]: -15.1% | Potency [10]: inactive | Potency [11]: inactive | activity change % (negative = inhibition) [12]: -0.801% (inactive) | activation [15]: -2.09% (inactive) | max response [17]: 16.5% (inactive) | max response [18]: 4.64% (inactive) | max response [20]: -2.79% (inactive) | outcome [25]: inactive

CC(C)C1(C)N=C(c2nc3ccccc3cc2C(=O)O)NC1=O (stereo not given)
activation [1]: 2.3% (inactive) | Potency [2]: inactive | outcome [21]: inactive | Potency [6]: inactive | Potency [7]: inactive | outcome [8]: inactive | max response [9]: 5.36% | Potency [10]: inactive | Potency [11]: inactive | max response [23]: 6.33% | max response [24]: 4.25% (inactive) | activity change % (negative = inhibition) [12]: 9.94% (inactive) | activation [13]: 1.69% (inactive) | activation [14]: -0.622% (inactive) | activation [15]: -0.47% (inactive) | max response [16]: 0.197% (inactive) | Potency [22]: inactive | max response [17]: -2.59% (inactive) | max response [18]: -6.66% (inactive) | max response [20]: -1.98% (inactive)
